Source: PubChem BioAssay (NCATS)
Records with an inconclusive call do not appear. Activity calls are given as the source filed them. Calls follow the shape of the dose curve; as a rule, active = well fitted inhibition curve with a large enough effect; inconclusive = small, poorly fitted or top-dose-only effect; inactive = flat fitted curve, though single readings scatter.

Tests used:
Assay in all cases: qHTS profiling for inhibitors of Plasmodium falciparum proliferation (AID 504749); also: nearly all actives have a fitted effect of over 60% in size
Settings in all cases: P. falciparum in erythrocytes, SYBR Green DNA, 72 h; series mostly up to 28.7 µM
[1] = system: 3D7
Method in brief: (§1)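 Infected RBCs, 0.3% parasitemia/2.5% Hct final; cpd 72 h, 37 C, 5% CO2; lysis buffer with saponin/triton/SYBR Green I, o/n RT dark; FI 485/535; norm. to artemisinin (0.29 uM) and DMSO.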

[2] = system: 7G8
Method in brief: as §1

[3] = system: CP185
Method in brief: as §1

[4] = system: CP194
Method in brief: as §1

[5] = system: CP201
Method in brief: as §1

[6] = system: CP237
Method in brief: as §1

[7] = system: CP238
Method in brief: as §1

[8] = system: CP262
Method in brief: as §1

[9] = system: CP265
Method in brief: as §1

[10] = system: CP266
Method in brief: as §1

[11] = system: CP268
Method in brief: as §1

[12] = system: CP286
Method in brief: as §1

[13] = system: CP305
Method in brief: as §1

[14] = system: CP335
Method in brief: as §1

[15] = system: DIV30
Method in brief: as §1

[16] = system: Dd2
Method in brief: as §1

[17] = system: ECU
Method in brief: as §1

[18] = system: HB3
Method in brief: as §1

[19] = system: P94_40
Method in brief: as §1

[20] = system: TAB109
Method in brief: as §1

Measured: Potency

C/C=C1\C2C=C(C)CC1(N)c1ccc(=O)[nH]c1C2 (stereo not given)
inactive: all assays above
